Experimental data reported in PubChem BioAssay (Tox21).
Results filed as inconclusive are left out. Activity calls are given as the source filed them. Unless noted, calls come from the whole dose curve; as a rule, active = well fitted curve in the direction sought with a large enough effect in the repeat runs; inconclusive = weak or mixed curves; inactive = no such curve, though single readings can be large; an effect the other way counts as inactive or inconclusive.

Experiments:
[1] = qHTS assay to identify small molecule agonists of the peroxisome proliferator-activated receptor delta (PPARd) signaling pathway - cell viability counter screen (AID 743211); note: nearly all actives have a fitted effect of over 55% in size
Outline: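 PPARd-bla HEK293H cells (UAS-beta-lactamase reporter) were treated with compounds for 17 h at 37 C. Viability was then read in the same wells by CellTiter-Glo luminescence after 30 min at room temperature.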

[2] = target: Peroxisome proliferator-activated receptor delta (Homo sapiens) (UniProt Q03181); test: qHTS assay to identify small molecule agonists of the peroxisome proliferator-activated receptor delta (PPARd) signaling pathway (AID 743212; calls by dose curve)
Sequence of Peroxisome proliferator-activated receptor delta (Homo sapiens) (Q03181 whole entry, looked up): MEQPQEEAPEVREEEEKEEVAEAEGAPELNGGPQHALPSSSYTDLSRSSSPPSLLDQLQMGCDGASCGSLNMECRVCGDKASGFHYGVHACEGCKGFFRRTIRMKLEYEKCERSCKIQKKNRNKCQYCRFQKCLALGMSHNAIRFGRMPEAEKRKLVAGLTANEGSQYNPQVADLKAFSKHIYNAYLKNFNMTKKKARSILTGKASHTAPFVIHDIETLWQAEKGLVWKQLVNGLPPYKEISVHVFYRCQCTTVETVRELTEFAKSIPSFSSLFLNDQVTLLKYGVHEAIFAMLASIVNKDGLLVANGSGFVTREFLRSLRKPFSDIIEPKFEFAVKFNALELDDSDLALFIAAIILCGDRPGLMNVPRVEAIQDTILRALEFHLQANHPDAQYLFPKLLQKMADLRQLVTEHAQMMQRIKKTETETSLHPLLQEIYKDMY
Outline: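 Read-out: beta-lactamase FRET fluorescence after 2 h room-temperature incubation with LiveBLAzer B/G substrate. Cells were HEK293H carrying a UAS-bla reporter for PPARd, treated at 37 C with DMSO-dissolved compounds.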

[3] = qHTS assay to identify small molecule antagonists of the peroxisome proliferator-activated receptor delta (PPARd) signaling pathway - cell viability counter screen (AID 743213); note: nearly all actives have a fitted effect of over 50% in size
Outline: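 CellTiter-Glo was added to PPARd-bla HEK293H wells following 17 h compound treatment in the presence of 300 nM L165041. Luminescence was recorded after 30 min at room temperature.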

[4] = target: Peroxisome proliferator-activated receptor delta (Homo sapiens) (UniProt Q03181); test: qHTS assay to identify small molecule antagonists of the peroxisome proliferator-activated receptor delta (PPARd) signaling pathway (AID 743215; active = well fitted inhibition curve with a large enough effect in the signal ratio in the repeat runs, not every such curve was filed as active; the % refers to the signal ratio;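 note: cells stimulated with agonist L165041 at 300 nM final during compound exposure; series mostly up to about 62 µM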)
Outline: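 Plated HEK293H PPARd-bla cells rested 5 h at 37 C and 5% CO2. Compound, then agonist L165041 at 300 nM final, was added; 17 h at 37 C followed. Substrate loading, 2 h room temperature, fluorescence measured.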

[5] = target: Bile acid receptor (Homo sapiens) (UniProt Q96RI1); test: qHTS assay to identify small molecule antagonists of the farnesoid-X-receptor (FXR) signaling pathway (AID 743217; active = well fitted inhibition curve with a large enough effect in the signal ratio in the repeat runs, not every such curve was filed as active; the % refers to the signal ratio)
Sequence of Bile acid receptor (Homo sapiens) (Q96RI1 whole entry, looked up): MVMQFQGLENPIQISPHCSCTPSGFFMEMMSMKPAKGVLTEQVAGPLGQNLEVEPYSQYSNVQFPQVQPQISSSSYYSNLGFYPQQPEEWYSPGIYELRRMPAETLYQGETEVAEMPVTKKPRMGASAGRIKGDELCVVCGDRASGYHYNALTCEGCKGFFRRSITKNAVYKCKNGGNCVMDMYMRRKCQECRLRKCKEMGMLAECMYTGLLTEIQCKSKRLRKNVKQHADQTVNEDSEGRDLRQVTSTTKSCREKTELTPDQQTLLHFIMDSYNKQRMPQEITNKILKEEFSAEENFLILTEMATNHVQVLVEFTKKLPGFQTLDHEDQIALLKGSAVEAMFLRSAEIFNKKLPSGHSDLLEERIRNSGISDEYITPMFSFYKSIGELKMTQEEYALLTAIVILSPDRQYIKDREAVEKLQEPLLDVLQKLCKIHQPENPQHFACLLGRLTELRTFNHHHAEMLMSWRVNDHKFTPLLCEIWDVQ
Outline: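 Screen of the Tox21 10K library in quantitative HTS format using FXR-UAS-bla HEK 293T reporter cells. Agonist chenodeoxycholic acid, 50 uM final, added with compounds; 16 h incubation at 37 °C; beta-lactamase FRET fluorescence measured.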

[6] = qHTS assay to identify small molecule agonists of the farnesoid-X-receptor (FXR) signaling pathway - cell viability counter screen (AID 743218); note: nearly all actives have a fitted effect of over 45% in size
Outline: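 Viability of FXR-bla HEK 293T cells is measured by ATP-based CellTiter-Glo luminescence following 16 h compound treatment at 37 C and a prior 2 h room-temperature beta-lactamase substrate step.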

[7] = qHTS assay to identify small molecule antagonists of the farnesoid-X-receptor (FXR) signaling pathway - cell viability counter screen (AID 743221; active = well fitted cell-killing curve with a large enough effect in the repeat runs, not every such curve was filed as active; note: nearly all actives have a fitted effect of over 50% in size)
Outline: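 FXR-UAS-bla HEK 293T cells were treated with test compounds plus chenodeoxycholic acid (50 uM final) for 16 h at 37 C. Cell viability in the same wells was then read as CellTiter-Glo luminescence after 30 min at room temperature.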

[8] = target: Vitamin D3 receptor (Homo sapiens) (UniProt P11473); test: qHTS assay to identify small molecule agonists of the vitamin D receptor (VDR) signaling pathway (AID 743222; calls by dose curve)
Sequence of Vitamin D3 receptor (Homo sapiens) (P11473 whole entry, looked up): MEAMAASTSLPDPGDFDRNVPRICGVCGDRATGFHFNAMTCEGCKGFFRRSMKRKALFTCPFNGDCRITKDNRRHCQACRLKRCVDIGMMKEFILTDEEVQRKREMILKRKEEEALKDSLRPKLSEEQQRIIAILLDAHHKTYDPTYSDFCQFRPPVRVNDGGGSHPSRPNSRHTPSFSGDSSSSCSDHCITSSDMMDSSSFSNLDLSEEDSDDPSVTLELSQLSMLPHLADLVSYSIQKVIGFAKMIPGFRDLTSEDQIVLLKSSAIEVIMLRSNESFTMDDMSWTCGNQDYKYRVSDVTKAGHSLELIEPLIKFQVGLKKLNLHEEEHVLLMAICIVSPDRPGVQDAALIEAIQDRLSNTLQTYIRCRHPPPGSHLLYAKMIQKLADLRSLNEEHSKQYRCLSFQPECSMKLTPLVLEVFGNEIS
Outline: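 Fluorescence from cleaved LiveBLAzer B/G FRET substrate served as readout. VDR-bla cells had been treated 16 h at 37C with test compounds in DMSO, following a 4 h settling period, and substrate was loaded for 2 h at RT.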

[9] = target: Vitamin D3 receptor (Homo sapiens) (UniProt P11473); test: qHTS assay to identify small molecule antagonists of the vitamin D receptor (VDR) signaling pathway (AID 743223; active = well fitted inhibition curve with a large enough effect in the signal ratio in the repeat runs, not every such curve was filed as active; the % refers to the signal ratio)
Outline: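 VDR-bla cells were plated, incubated 4 h at 37C, then given compound and 1alpha,25-dihydroxyvitamin D3 (3 nM final). After 16 h at 37C, LiveBLAzer B/G FRET substrate was added for 2 h at room temperature and fluorescence read.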

[10] = target: Bile acid receptor (Homo sapiens) (UniProt Q96RI1); test: qHTS assay to identify small molecule agonists of the farnesoid-X-receptor (FXR) signaling pathway (AID 743220; active = well fitted activation curve with a large enough effect in the signal ratio in the repeat runs, not every such curve was filed as active; the % refers to the signal ratio)
Outline: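 FXR-UAS-bla HEK 293T cells carrying a UAS-driven beta-lactamase reporter were plated for 5 h at 37C/5% CO2, then exposed to DMSO-dissolved Tox21 10K compounds for 16 h at 37C. A LiveBLAzer B/G FRET substrate was loaded for 2 h at room temperature before fluorescence reading.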

Measured: Potency

NC(=O)C(Cl)(Cl)Cl
inactive: [1] | [2] | [3] | [4] | [5] | [6] | [7] | [8] | [9]

O=C(O)c1ccccc1C(=O)Nc1cccc2ccccc12
inactive: [1] | [2] | [3] | [4] | [5] | [6] | [7] | [8] | [9]

O=C(CBr)OCc1ccccc1
inactive: [1] | [2] | [3] | [4] | [5] | [6] | [10] | [7] | [8] | [9]

O=C(O)CC(Cl)C(=O)O (configuration not stated)
inactive: [1] | [2] | [3] | [4] | [5] | [6] | [7]

CC(C)(OO)c1ccccc1
inactive: [1] | [2] | [3] | [4] | [5] | [10] | [7] | [8]

CCCCCCC#N
inactive: [1] | [2] | [3] | [4] | [5] | [6] | [7] | [8] | [9]

COc1cc(CC(C)N)cc2c1OCO2 (configuration not stated)
inactive: [1] | [2] | [3] | [4] | [5] | [6] | [10] | [7]

CCCN(CC1CC1)c1c([N+](=O)[O-])cc(C(F)(F)F)cc1[N+](=O)[O-]
inactive: [1] | [2] | [3] | [4] | [5] | [6] | [10] | [7]

CCCC(=O)Cl
inactive: [1] | [2] | [3] | [4] | [5] | [6] | [10] | [8] | [9]

CC(Cl)Cl
inactive: [1] | [2] | [3] | [4] | [5] | [6] | [7] | [8] | [9]

ClCCCCBr
inactive: [1] | [2] | [3] | [4] | [5] | [6] | [7] | [8] | [9]

Cc1ccc2ccccc2c1
inactive: [1] | [2] | [3] | [4] | [5] | [6] | [10] | [7]

Cn1sc(Cl)cc1=O
inactive: [1] | [2] | [3] | [4] | [5] | [6] | [7] | [8] | [9]

Sc1ccccc1Cl
inactive: [1] | [2] | [3] | [4] | [5] | [10] | [7] | [8] | [9]

C=CCC1([C@H](C)CCC)C(=O)NC(=O)NC1=O
inactive: [1] | [2] | [3] | [4] | [5] | [7] | [8] | [9]

O=[N+]([O-])c1ccccc1CCl
inactive: [1] | [2] | [3] | [4] | [5] | [6] | [10] | [7] | [8]

Nc1nc(N)nc(N)n1
inactive: [1] | [2] | [3] | [4] | [5] | [6] | [8] | [9]

C=CC(C)=O
inactive: [1] | [2] | [3] | [4] | [5] | [6] | [7]

CCOS(C)(=O)=O
inactive: [1] | [2] | [3] | [4] | [5] | [7] | [8] | [9]

CCC(Br)(CC)C(=O)NC(N)=O
inactive: [1] | [2] | [3] | [4] | [5] | [10] | [7] | [8] | [9]

ClP(Cl)(Cl)(Cl)Cl
inactive: [1] | [2] | [3] | [4] | [5] | [6] | [8] | [9]

CCCCOC(=O)c1ccccc1C(=O)OCc1ccccc1
inactive: [1] | [2]

CCCCCCCCOC(=O)c1ccc(C(=O)OCCCCCCCC)c(C(=O)OCCCCCCCC)c1
inactive: [1] | [2] | [3] | [4] | [5]

CCCCN=C=O
inactive: [1] | [2] | [3] | [4] | [5] | [6] | [10] | [7] | [8] | [9]

COc1nn(C(=O)NS(=O)(=O)c2ccccc2OC(F)(F)F)c(=O)n1C
inactive: [1] | [2] | [3] | [4] | [5] | [6] | [10] | [7] | [8] | [9]

Clc1cccc(SC2CCNCC2)n1
inactive: [1] | [2] | [3] | [4] | [5] | [10] | [9]
